From PubChem BioAssay AID1326 (NMMLSC, 2008)
Screen size: about 190,000 compounds; about 130 (0.068%) were called active. This is one part of a sample in which actives are shown more often than they occur. Rule as the data show it: active = inhibition above about 40%; inactive = the rest.

Target: ATP-dependent translocase ABCB1 (Homo sapiens) (UniProt P08183)
Assay: ABCB1 efflux pump inhibitors, primary screen, cell-based, multiplex, flow cytometry, ABCG2 counter-screen (AID 1326);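 also: 0% = vehicle and 100% = reference inhibitor; higher value means more JC-1 retained so stronger ABCB1 efflux block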
Details: CCRF-Adr cells, JC-1 efflux, at 6.6 µM, hits give high values

Sequence of ATP-dependent translocase ABCB1 (Homo sapiens) (P08183 whole entry, looked up): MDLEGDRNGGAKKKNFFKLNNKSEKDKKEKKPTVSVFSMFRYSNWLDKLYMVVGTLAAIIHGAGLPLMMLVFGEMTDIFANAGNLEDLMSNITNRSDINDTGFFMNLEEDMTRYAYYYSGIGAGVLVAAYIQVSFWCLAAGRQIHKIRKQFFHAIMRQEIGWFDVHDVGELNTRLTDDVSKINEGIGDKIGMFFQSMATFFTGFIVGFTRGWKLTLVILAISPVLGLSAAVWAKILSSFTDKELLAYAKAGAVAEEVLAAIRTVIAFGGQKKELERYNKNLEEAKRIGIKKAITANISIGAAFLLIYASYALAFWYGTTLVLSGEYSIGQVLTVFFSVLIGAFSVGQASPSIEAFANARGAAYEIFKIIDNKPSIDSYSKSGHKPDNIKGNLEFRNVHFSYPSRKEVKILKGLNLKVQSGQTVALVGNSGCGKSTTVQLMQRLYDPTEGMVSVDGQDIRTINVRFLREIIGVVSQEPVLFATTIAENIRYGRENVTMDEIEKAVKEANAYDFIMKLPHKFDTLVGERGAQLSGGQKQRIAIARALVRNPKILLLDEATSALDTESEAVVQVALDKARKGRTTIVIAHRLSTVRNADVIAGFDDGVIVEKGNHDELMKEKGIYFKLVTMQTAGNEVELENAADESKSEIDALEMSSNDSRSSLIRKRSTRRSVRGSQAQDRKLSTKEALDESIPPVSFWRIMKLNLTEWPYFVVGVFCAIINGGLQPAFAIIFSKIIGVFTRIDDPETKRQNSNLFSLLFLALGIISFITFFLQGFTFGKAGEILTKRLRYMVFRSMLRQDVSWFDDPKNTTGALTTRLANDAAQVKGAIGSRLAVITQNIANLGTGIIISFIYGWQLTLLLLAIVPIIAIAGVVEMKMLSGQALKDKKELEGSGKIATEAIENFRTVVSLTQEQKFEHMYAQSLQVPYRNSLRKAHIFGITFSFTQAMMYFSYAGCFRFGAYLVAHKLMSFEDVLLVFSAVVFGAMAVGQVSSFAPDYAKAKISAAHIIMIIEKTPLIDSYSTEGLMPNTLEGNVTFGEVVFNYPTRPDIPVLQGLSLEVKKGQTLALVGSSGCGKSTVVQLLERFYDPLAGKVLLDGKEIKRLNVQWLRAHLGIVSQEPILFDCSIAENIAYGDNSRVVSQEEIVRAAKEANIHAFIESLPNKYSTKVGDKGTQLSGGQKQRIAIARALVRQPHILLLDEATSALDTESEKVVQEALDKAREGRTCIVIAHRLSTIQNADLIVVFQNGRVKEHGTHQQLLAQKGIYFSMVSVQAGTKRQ

Row | Compound | inhibition
1 | CCCNCc1cc(OCC)c(OCC(=O)Nc2ccccc2)cc1Br | 0.07% (inactive)
2 | COC(=O)CC1=NN(c2nc(C)cc(C)n2)C(=O)C1 | 3.04% (inactive)
3 | COc1ccc(CN2CCNC(=O)C2CC(=O)N(C)Cc2ccccn2)cc1OC (stereo not given) | 0.3% (inactive)
4 | Nc1ccc(Cl)c(S(=O)(=O)Nc2ccccc2Cl)c1 | 0.19% (inactive)
5 | CC(C)(C)OC(=O)N1CCC(NC(=O)c2[nH]cnc2C(=O)N[C@@H](Cc2ccccc2)C(=O)OCc2ccccc2)CC1 | 15.7% (inactive)
6 | Cc1ccc2c(c1)C1CN(C)CCC1N2C(=S)Nc1ccc(Cl)cc1Cl (stereo not given) | -0.2% (inactive)
7 | CN(C)c1nc(N)nc(Cn2nnc(-c3ccc(C(F)(F)F)cc3)n2)n1 | -0.39% (inactive)
8 | CCN(CC)CCNS(=O)(=O)c1ccc(/C=C/C(=O)O)cc1 | 0.17% (inactive)
9 | CCC(=O)c1ccc(N2CCN(C(=O)c3cc([N+](=O)[O-])ccc3F)CC2)c(F)c1 | 2.09% (inactive)
10 | Cc1ccccc1OCC(O)CN1CCN(c2ccccn2)CC1 (stereo not given) | 2.19% (inactive)
11 | O=C(Cc1c[nH]c2ccccc12)N/N=C/c1cccc(F)c1 | -0.1% (inactive)
12 | Cc1ccsc1C1C(C#N)=C(N)OC2=C1C(=O)CC(C)(C)C2 (stereo not given) | 0.69% (inactive)
13 | COC(=O)CCC(=O)N1CCCC(CO)(Cc2ccccc2)C1 (stereo not given) | 0.1% (inactive)
14 | Cc1cc(/C=C2/SC(=O)N(CC(=O)N3CCCC3)C2=O)ccc1N1CCOCC1 | 1.48% (inactive)
15 | N#Cc1ccccc1NC(=O)c1cccc(COc2ccc(Cl)cc2Cl)c1 | -0.17% (inactive)
16 | COC(=O)c1ccc(OCC(O)CN(CCO)CC(O)Cn2ccc3ccccc32)cc1 (stereo not given) | 0.69% (inactive)
17 | O=C(O)CC(SCC(=O)Nc1ccc(Br)cc1)C(=O)O (stereo not given) | -0.05% (inactive)
18 | O=C(C1CC1)N1N=C2CCCCC2C1(O)C(F)(F)F (stereo not given) | 0.21% (inactive)
19 | CC1=CC(=C(C#N)c2nc3ccccc3s2)C=C(C)N1c1ccc(F)cc1F | -0.7% (inactive)
20 | COc1ccc(-n2nnnc2SCC(=O)NCc2cccs2)cc1 | 2.4% (inactive)
21 | Cc1ccccc1NC(=O)c1nn(-c2ccc(F)c(F)c2)ccc1=O | 0.58% (inactive)
22 | NS(=O)(=O)c1ccc(NC(=O)/C=C/c2ccccc2Cl)cc1 | 0.51% (inactive)
23 | Cc1ccccc1-c1n[nH]c(=S)n1C | -0.08% (inactive)
24 | CC(=O)c1ccc(NC(=O)C(C)NCc2ccc(Cl)cc2)cc1 (stereo not given) | 0.85% (inactive)

Row | Compound | inhibition
25 | O=C1c2cccc3c([N+](=O)[O-])ccc(c23)C(=O)N1CC1CCCO1 (stereo not given) | 0.98% (inactive)
26 | O=C(CN(c1cccc(Cl)c1)S(=O)(=O)c1ccccc1)NN=C1CCCC1 | 0.27% (inactive)
27 | O=C(CN(C(=O)c1csnn1)c1cccc(F)c1)NCc1ccc(F)cc1 | 1.22% (inactive)
28 | CCC(c1nnnn1C1CCCC1)N(Cc1cccs1)Cc1cc2cccc(C)c2[nH]c1=O (stereo not given) | 6.67% (inactive)
29 | CN(C)CCOc1ccc(Cl)cc1C(C)(C)C | 0.53% (inactive)
30 | COc1cc(OC)c(C(=O)N2CCCC2)cc1OC | 1.33% (inactive)
31 | COC(=O)c1nn(-c2cccc(Cl)c2)ccc1=O | -0.18% (inactive)
32 | CCn1c(SCC(=O)Nc2nccs2)nnc1-c1ccco1 | 0.22% (inactive)
33 | COc1ccc(Br)cc1/C=N/Nc1ccc(Cl)c(C(=O)O)c1 | -0.4% (inactive)
34 | Cc1sc2nc(COC(=O)C(NC(=O)c3ccc(Cl)cc3Cl)C(C)C)[nH]c(=O)c2c1C (stereo not given) | -0.58% (inactive)
35 | COCC(C)n1c(C)cc(C(=O)COc2ccc(C)nc2[N+](=O)[O-])c1C (stereo not given) | 0% (inactive)
36 | O=C1N/C(=N\N=C\c2ccco2)SC1Cc1ccc(F)cc1 (stereo not given) | -0.31% (inactive)
37 | C/C(CC1CC(C)(C)OC1=O)=N/Nc1nc(-c2ccccc2)cs1 (stereo not given) | -0.4% (inactive)
38 | O=C(CN1CCCCCC1)NCCN1C(=O)S/C(=C\c2ccccc2Cl)C1=O | 0.67% (inactive)
39 | CCCCN1C(=S)NC[C@@H]1C(C)CC (stereo not given in full) | 0.02% (inactive)
40 | Cc1ccccc1CSc1nnc(-c2ccccc2)c(=O)[nH]1 | 0.19% (inactive)
41 | COc1cc2[nH]c(=S)n(Cc3ccc(F)cc3)c(=O)c2cc1OC | 0.4% (inactive)
42 | O=C1CN(C(=O)CN2C(=O)NC3(CCCCC3)C2=O)c2ccccc2N1 | 0.2% (inactive)
43 | Cc1ccc(SCCC(=O)OCC(=O)Nc2ncc(Cl)cc2Cl)cc1 | 0.04% (inactive)
44 | CN(C)c1ccc(/C=N/NC(=O)C(O)c2ccc(Br)cc2)cc1 (stereo not given) | 0.7% (inactive)
45 | COc1cccc(OC)c1C(=O)OCC(=O)/C(C#N)=C(\C)N | 0.08% (inactive)
46 | COCCNC(=S)N/N=C/c1c(C)[nH]c2ccccc12 | -0.55% (inactive)
47 | Cc1ccc(CNC(=O)CCNS(=O)(=O)c2ccc(Br)s2)cc1 | -0.56% (inactive)
48 | COCC(C)NCc1cc(Br)ccc1OC (stereo not given) | 0.42% (inactive)

Row | Compound | inhibition
49 | COc1cccc(NC(=S)NC(=O)c2c(Cl)c(C)nn2C)c1 | -0.45% (inactive)
50 | CN(CCOc1ccccc1)Cc1nc2cc(Cl)ccc2c(=O)[nH]1 | 0.26% (inactive)
51 | Nc1nc(CC(=O)CSc2ccc(Cl)cc2)nc(Nc2ccc(F)cc2)n1 | 0.01% (inactive)
52 | Cc1cc(C)cc(NC(=O)COC(=O)c2cc(C)oc2C)c1 | 1.39% (inactive)
53 | S=c1[nH]nc(NCCc2ccccc2)s1 | -0.12% (inactive)
54 | C=CCc1cccc2cc(C(=O)NC3CCCC3)c(=O)oc12 | 1.75% (inactive)
55 | C=CCn1c(SCC(=O)c2ccc(Br)cc2)nnc1C(C)NC(=O)Cc1ccc(OC)cc1 (stereo not given) | 1.19% (inactive)
56 | Cc1ccc2nc(-c3cccnc3)c(NC3CCCC3)n2c1 | 1.9% (inactive)
57 | CCC1CCCCN1S(=O)(=O)Cc1ccccc1Cl (stereo not given) | 2.08% (inactive)
58 | Cc1nnsc1C(=O)Nc1cccc(Cl)c1C | 0.41% (inactive)
59 | COC(=O)c1ccc(CSc2nncn2N)cc1 | -0.7% (inactive)
60 | CSc1ccc(/C=N/NC(=O)c2cccc(Cl)c2)cc1 | -0.32% (inactive)
61 | Cc1ccc(C(NC(=O)N2CCCC2)C(Cl)(Cl)Cl)cc1F (stereo not given) | 0.9% (inactive)
62 | c1ccc2c(c1)OCCOCCOCCO2 | 0.51% (inactive)
63 | CCCCC(=O)Nc1ccc(C(=O)Nc2cc(C(F)(F)F)ccc2Cl)cc1 | -0.36% (inactive)
64 | COC(=O)c1ccc(COC(=O)c2cnccn2)cc1 | 0.17% (inactive)
65 | COc1cc2[nH]c(=O)n(Cc3ccc(C(=O)NC4CCN(Cc5ccccc5)CC4)cc3)c(=O)c2cc1OC | 0% (inactive)
66 | COc1cc(C(=O)NCc2nnc(SCC(=O)Nc3nc4ccc(C)cc4s3)o2)cc(OC)c1OC | -2.31% (inactive)
67 | NS(=O)(=O)c1cccc(NC(=O)CSc2nc3ccccc3n2-c2ccccc2)c1 | -1.23% (inactive)
68 | CCN1/C(=C\c2ccc3ccccc3[n+]2CC)Sc2cc(C)ccc21 | 19.6% (inactive)
69 | c1ccc(CN=C2Nc3ccccc3CS2)nc1 | 0.26% (inactive)
70 | CC/C(=N\NC(=O)c1ccccc1Cl)c1ccc(Br)s1 | 1.38% (inactive)
71 | CCOC(=O)C1(C)NC(c2ccco2)C2C(=O)N(c3ccccc3)C(=O)C21 (stereo not given) | 0.47% (inactive)
72 | CCC(C)(C)NC(=O)CN(C(=O)C(=O)Nc1ccc2c(c1)OCCO2)C(C)(C)CC | 2.48% (inactive)

Row | Compound | inhibition
73 | CCc1nnc(NC(=O)CSc2nnnn2-c2cccc(C(C)=O)c2)s1 | 0.21% (inactive)
74 | Cc1ccc(C)c(NC(=O)CCC(=O)N/N=C2/CC(=O)CC(C)(C)C2)c1 | 0.24% (inactive)
75 | C=CCn1c(SCc2ccc(Cl)c(Cl)c2)nnc1C(CO)NC(=O)c1ccc(OC)cc1 (stereo not given) | 1.4% (inactive)
76 | O=C(COC(=O)c1ccccc1C(=O)N1CCN(c2ccccc2)CC1)NCc1ccccc1 | 1.33% (inactive)
77 | O=c1[nH]c2cccnc2n(CCNc2ncc(C(F)(F)F)cc2Cl)c1=O | 0.11% (inactive)
78 | COc1ccccc1NC(=O)CCSc1nnc(-c2ccc(O)cc2)o1 | 0.42% (inactive)
79 | C/C(=N/OC(=O)c1cccc(C(F)(F)F)c1)c1cnccn1 | -0.43% (inactive)
80 | Cc1nnc(SCCCCSc2nnc(C)c(=O)[nH]2)[nH]c1=O | 1.4% (inactive)
81 | COc1ccc(Cn2c(=O)cc(C)[nH]c2=S)cc1 | 1.2% (inactive)
82 | Cc1cc(C)cc(C(=O)NC(=S)Nc2ccc3[nH]c(=O)[nH]c3c2)c1 | -0.17% (inactive)
83 | N=C1C(c2nc3ccccc3s2)=C(O)CN1NC(=O)c1ccc([N+](=O)[O-])cc1 | -0.23% (inactive)
84 | CN(C)c1ccc(Nc2c3c4c(cccc4n(C)c2=O)C(=O)c2ccccc2-3)cc1 | 13.5% (inactive)
85 | CN(c1ccccc1)S(=O)(=O)c1cc(C(=O)OCC(=O)N2CCN(C(=O)c3ccco3)CC2)ccc1Cl | 0.19% (inactive)
86 | COC(=O)c1ccc(C(NC(=O)OCc2ccccc2)/C(C)=C/[C@@H](C)C(=O)NCc2ccc(OC)c(OC)c2)cc1 (stereo not given in full) | 9.15% (inactive)
87 | CC1CCCN(CC(O)COc2ccc3c(c2)OCO3)C1 (stereo not given) | 0.12% (inactive)
88 | CCC(C(=O)Nc1ccc(C(C)C)cc1)c1ccccc1 (stereo not given) | 0.19% (inactive)
89 | CCCc1cc(=O)[nH]c(SCc2cc(=O)oc3c(C)c(C)ccc23)n1 | -1.22% (inactive)
90 | Cc1ccccc1C1=NC(C(F)(F)F)(C(F)(F)F)c2c(n(-c3ccc(F)cc3)c(=O)[nH]c2=O)N1 | 0% (inactive)
91 | CCC(C)(C)NC(=O)C(c1cccc(OC)c1OC)N(CC(C)C)C(=O)CCC(=O)Nc1cc(C)on1 (stereo not given) | 1.31% (inactive)
92 | CCOc1ccc(C(=O)Nc2cccc(SC)c2)cc1 | 0.08% (inactive)
93 | CC(=O)Nc1ccccc1OC(C)C(=O)N1CCC(C)CC1 (stereo not given) | 0.05% (inactive)
94 | C=CCn1c(SCCOc2ccc(OC)cc2)nnc1C(NC(=O)c1ccc(OC)cc1)C(C)C (stereo not given) | 48.2% (active)
95 | CCOC(=O)c1ccc(NC(=S)Nc2cc(C)cc(C)n2)cc1 | 1.25% (inactive)
